Assay outcomes from PubChem BioAssay.
Hits are enriched below; roughly 2.4% of the tested compounds scored in any of these assays.
Pol kappa inh-1 – blocks human DNA polymerase kappa activity | Q9UBT6 | purified Pol kappa, fluorescent DNA synthesis assay, 10 min | Potency, µM (top dose mostly 107 µM), actives largely listed as inhibitors | actives 0.53% (n = 400,000) | AID 588579
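Enzyme at 10 nM met test compounds for 15 min at room temperature. Substrate addition (50 nM final) began the reaction, which was monitored by fluorescence at 0 and 10 min.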
Pol eta inh-1 – blocks human DNA polymerase eta activity; recombinant Pol eta, fluorescent DNA replication assay; Q9Y253; actives 1.2% (n = 390,000); AID 588591; Potency, µM (series often up to 114 µM), hits mostly inhibitors
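Fluorescent replication assay: 50 nM final substrate added after a 15 min room-temperature compound preincubation with 10 nM enzyme. Signal taken at 0 min and again at 10 min.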
FEN1 inhibitor – human FEN1 inhibition | P39748 | Recombinant FEN1 flap cleavage, fluorescence, 15 min | Potency, µM (highest dose often 114 µM), usual class: inhibitors | actives 0.35% (n = 390,000) | AID 588795; also: nearly all actives have a fitted effect of over 65% in size
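Quantitative HTS format: each compound was titrated, incubated with 10 nM nuclease for 15 min at room temperature, then challenged with flap substrate at 50 nM final. Signal change over 15 min gave concentration–effect curves.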
WRN inhibitor – WRN helicase (human) inhibition; Q14191; WRN helicase unwinding, fluorescent forked duplex, kinetic; Potency, µM (highest dose often 114 µM), usual class: inhibitors; actives 0.46% (n = 360,000); AID 651768; also: nearly all actives have a fitted effect of over 55% in size
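WRN at 20 nM final preincubated with compound 15 min at room temperature; reaction started with 100 nM fluorophore/quencher forked duplex oligonucleotide and 2 mM ATP final. Unwinding followed kinetically by red fluorescence (ex 525, em 598 nm).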
Pol iota inh – DNA polymerase iota (human) inhibition; actives 1% (n = 390,000); Pol iota fluorescent replication assay, 10 min; Potency, µM (series often up to 115 µM), hits mostly inhibitors
Target sequence (Q9UNA4 whole entry, looked up): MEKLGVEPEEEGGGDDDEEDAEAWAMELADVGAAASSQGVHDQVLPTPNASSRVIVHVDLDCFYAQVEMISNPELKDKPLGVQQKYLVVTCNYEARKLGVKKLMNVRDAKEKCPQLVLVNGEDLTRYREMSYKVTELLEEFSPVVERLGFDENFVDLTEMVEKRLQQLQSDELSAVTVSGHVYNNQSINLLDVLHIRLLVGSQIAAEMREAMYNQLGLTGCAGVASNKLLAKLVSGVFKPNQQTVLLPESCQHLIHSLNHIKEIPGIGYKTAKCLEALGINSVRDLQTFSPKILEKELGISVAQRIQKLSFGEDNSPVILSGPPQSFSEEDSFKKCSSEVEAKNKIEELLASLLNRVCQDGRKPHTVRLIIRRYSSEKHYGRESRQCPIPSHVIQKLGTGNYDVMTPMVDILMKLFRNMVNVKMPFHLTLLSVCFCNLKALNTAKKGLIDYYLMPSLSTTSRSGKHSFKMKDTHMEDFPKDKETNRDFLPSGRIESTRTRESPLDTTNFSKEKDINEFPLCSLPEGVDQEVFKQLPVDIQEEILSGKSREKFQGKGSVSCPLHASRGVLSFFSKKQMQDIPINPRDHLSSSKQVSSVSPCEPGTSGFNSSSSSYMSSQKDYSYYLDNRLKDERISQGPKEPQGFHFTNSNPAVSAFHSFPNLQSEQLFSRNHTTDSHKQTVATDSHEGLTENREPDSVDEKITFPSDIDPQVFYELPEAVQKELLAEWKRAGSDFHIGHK
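Pol iota at 10 nM preincubated 15 min with compounds at room temperature; reaction started with fluorescent substrate, 50 nM final. Fluorescence read kinetically at 0 and 10 min; buffer-only wells as negative control.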
Pol beta inh – blocks human DNA polymerase beta activity. Pol beta primer extension/strand displacement, fluorescence kinetic. actives 1.3% (n = 340,000). Potency, µM (series often up to 114 µM), usual class: inhibitors. P06746
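Curves were derived by four-parameter Hill fits of normalized qHTS data. The kinetic fluorescent primer-extension read was taken at 0 and 10 min after 50 nM substrate, following a 15 min room-temperature preincubation of 10 nM enzyme with compounds.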
GALK inh confirm – galactokinase (human) inhibition, confirmation | actives 70% (n = 150) | shares compounds with Pol eta inh-1 | Potency, µM (highest dose often 115 µM), most hits filed as inhibitors | purified GALK, Kinase-Glo ATP depletion luminescence
GALK redox cs – redox cycling activity in phenol red-HRP assay; shares compounds with Pol eta inh-1; Phenol red-HRP H2O2 redox cycling, absorbance 600 nm; Potency, µM (highest dose often 115 µM), hits mostly inhibitors; actives 40% (n = 150); AID 2035
HEK293 viability – counter-screen for GALK inhibitors: HEK293 cell cytotoxicity | shares compounds with Pol eta inh-1 | HEK-293 viability, ATP luminescence (CellTiter-Glo), 24/48 h | Potency, µM (top dose mostly 46.1 µM), usual class: inhibitors | actives 10% (n = 170) | AID 2547
Pol kappa inh-2 – confirmation of human DNA polymerase kappa inhibitors; purified Pol-kappa, fluorescent strand-displacement substrate; actives 76% (n = 920); shares compounds with Pol eta inh-1; Potency, µM, most hits filed as inhibitors; AID 720501
Pol eta inh-2 – Pol eta (human) inhibition, cherry-pick confirmation. Potency, µM, actives largely listed as inhibitors. Pol eta primer extension, TAMRA/BHQ fluorescence, 10 min. shares compounds with Pol eta inh-1. AID 720502. actives 64% (n = 2,600)
Numbers stand for hits; – = inactive; ? = inconclusive; · = no result given; [ ] = dose if it differs, or a comment. Calls follow the shape of the dose curve; as a rule, active = well fitted curve in the direction sought with a large enough effect; inconclusive = small, poorly fitted or top-dose-only effect, or another doubt; inactive = no such curve, though single readings can be large; an effect the other way counts as inactive or inconclusive.

SMILES | Pol kappa inh-1 | Pol eta inh-1 | FEN1 inhibitor | WRN inhibitor | Pol iota inh | Pol beta inh | Pol eta inh-2 | others
Cc1cccc(-c2cc3c(nn2)-c2ccccc2C3=O)c1 | – | – | – | – | – | – | ·
O=C1/C(=C/c2ccc(C(=O)O)cc2)CCC/C1=C\c1ccc(C(=O)O)cc1 | – | 8.9µM | – | – | ? | – | 30
N#Cc1c(/N=C/c2ccc(-c3ccccc3C(=O)O)o2)sc2c1CCCC2 | – | 28µM | – | – | ? | 28µM | 67
Oc1c(Br)cc(C=Nc2ccc3nc(-c4ccccc4)[nH]c3c2)c(O)c1Br | 50.1µM | 14.1µM | 39.8µM | ? | ? | ? | 30.1 | Pol kappa inh-2=9.47
O=c1oc2ccccc2nc1/C=C(\O)c1ccccc1 | – | – | ? | –[11.6 µM] | – | – | ·
Cc1ccccc1Cn1c(CN2CCCC(C)C2)nc2c1c(=O)n(C)c(=O)n2C (centres undefined) | – | – | – | · | – | – | ·
CCCCNC(=O)CCCn1c(=O)c2ccccc2n(Cc2cccc(Cl)c2)c1=O | – | – | – | · | – | – | ·
O=C(c1cc(C(F)(F)F)cc(C(F)(F)F)c1)N1CCC[C@@]2(CCN(Cc3ccncc3)C2)C1 | – | · | · | · | · | · | ·
CCc1ccc(N=C2NC(=O)/C(=C/c3ccc(OCC(=O)O)cc3)S2)cc1 | ? | 45µM | ? | ? | ? | 40µM | · | Pol kappa inh-2=?
COc1cc(/C=C(/C#N)C(=O)Nc2ccccc2)c(Br)cc1OCc1ccc(C(=O)O)cc1 | – | 79µM | – | ? | ? | – | ?
COc1ccc(CCNC(=O)CSCc2nc(-c3cccc(C)c3)oc2C)cc1OC | – | – | – | · | – | – | ·
CN1/C(=C\C=N\O)C(C)(C)c2ccccc21 | – | – | – | – | – | – | ·
O=C(O)CNC(=O)CC1S/C(=N/N=C2/NC(=O)CS2)NC1=O (centres undefined) | – | 45µM | – | – | ? | – | · | Pol kappa inh-2=?
Cc1c(N=C2C=C(Br)C(=O)C(Br)=C2)c(=O)n(-c2ccccc2)n1C | 79µM | ? | ? | –[11.6 µM] | 4µM | 40µM | 60
CCN(CC)c1ccc(NC(=O)c2cnn3c(C(F)F)cc(-c4ccccc4)nc23)cc1 | – | – | – | · | – | – | ·
CC(C)Sc1nc2sc3c(c2c2nnc(SCC(=O)NCc4ccco4)n12)CCCC3 | – | 4.5µM | – | –[11.6 µM] | ? | – | 67
O=C1C2C3C=CC(CC3)C2C(=O)N1/N=C/c1ccc(O)c(O)c1 (centres undefined) | ? | 4µM | – | – | ? | ? | ?
COCCCNC(=O)c1cnn(-c2ccc(F)cc2F)c1C1CCNCC1 | – | – | – | · | – | – | ·
O=C(Nc1nc(-c2ccco2)c(-c2ccco2)s1)c1c(F)cccc1Cl | ? | ? | – | – | – | · | ·
O=[N+]([O-])c1ccc(C=NNc2ccc(S(=O)(=O)O)cc2)cc1 | – | 22µM | – | –[11.6 µM] | ? | · | 48
O=C(O)[C@H]1Cc2ccccc2CN1S(=O)(=O)c1ccc(F)cc1 | – | – | – | – | – | – | ·
O=C(CCC1N=C2c3ccccc3N=C(SCc3cccc(F)c3)N2C1=O)NCc1ccc(F)cc1 (centres undefined) | – | – | – | · | – | – | ·
Cc1ccc(N2CC(NC(=O)c3ccc(S(=O)(=O)N(C)C)cc3)CC2=O)cc1C (centres undefined) | – | – | – | · | – | – | ·
O=c1c(N2CCc3ccccc3C2)csc2ccc(F)cc12 | – | · | – | · | – | – | ·
O=C(OC[C@H]1O[C@@H](OC(=O)c2cc(O)c(O)c(OC(=O)c3cc(O)c(O)c(O)c3)c2)[C@H](OC(=O)c2cc(O)c(O)c(OC(=O)c3cc(O)c(O)c(O)c3)c2)[C@@H](OC(=O)c2cc(O)c(O)c(OC(=O)c3cc(O)c(O)c(O)c3)c2)[C@@H]1OC(=O)c1cc(O)c(O)c(OC(=O)c2cc(O)c(O)c(O)c2)c1)c1cc(O)c(O)c(OC(=O)c2cc(O)c(O)c(O)c2)c1 | – | · | – | · | – | · | ·
SMILES | Pol kappa inh-1 | Pol eta inh-1 | FEN1 inhibitor | WRN inhibitor | Pol iota inh | Pol beta inh | Pol eta inh-2 | others
COc1ccc(-c2nn(-c3ccccc3)cc2/C=C2/SC(=S)N(CCC(=O)O)C2=O)cc1 | – | 22µM | 79µM | 50µM | ? | 32µM | · | Pol kappa inh-2=17
CC(=O)N(C)c1ccc(/C=C2\C=Cc3ccccc32)cc1 | – | · | – | · | – | · | ·
CSc1cccc(Nc2cc(C(=O)NCCCN(C)c3ccccc3)c3ccccc3n2)c1 | – | – | – | · | – | – | ·
COc1cc(CCc2ccccc2)c(C(=O)O)c(O)c1C/C=C(/C)CCC=C(C)C | 79µM | 32µM | ? | ? | ? | · | 85 | Pol kappa inh-2=?
C#CCN1C(=O)S/C(=C\c2ccc(-c3ccc(Cl)c(C(=O)O)c3)o2)C1=O | 35µM | 14µM | ? | –[11.6 µM] | ? | ? | ?
Cc1ccc(-c2nn(-c3ccccc3)cc2/C=C2\SC(=S)N(CC(=O)O)C2=O)cc1 | – | ? | – | – | ? | – | · | GALK inh confirm=42µM;GALK redox cs=–;HEK293 viability=–
Cc1c(O)c2ccccc2n(-c2ccccc2)c1=O | – | – | – | – | – | · | ·
CN1CCc2c(sc(NC(=O)CSc3ccccc3)c2-c2nc3ccccc3s2)C1 | – | – | – | · | – | – | ·
O=C1CSC(=S)N1/N=C/C=C/c1ccccc1 | ? | 14µM | – | – | 20µM | 28µM | ?
COc1cc(C(=O)O)cc(OC)c1OCc1cc(C(=O)O)oc1C | – | 3.2µM | – | – | ? | 18µM | 48 | Pol kappa inh-2=42
O=C(CCS(=O)(=O)c1ccc(Br)cc1)Nc1ccc(Cl)c(C(F)(F)F)c1 | – | ? | – | · | – | – | ? | Pol kappa inh-2=19
COc1ccc2nc(-c3ccccc3)[nH]c2c1 | – | – | – | – | – | – | ·
COCc1cc(C)n(CC(=O)N/N=C/c2ccc(-c3ccc(Cl)c(C(=O)O)c3)o2)c(=O)c1C#N | ? | 10µM | – | ? | 22µM | 20µM | 43
O=C(NCc1cccc(CNC(=O)c2ccco2)c1)c1ccco1 | – | – | – | – | – | – | ·
